# Hit rate of the full screen: of about 21,000 compounds, fewer than 10 showed an effect of 50% or more. The list is a sample of the results. Results with a measured potency or affinity are listed apart.
# Test system: Acinetobacter baumannii
# Settings: Concentration 300 ug.mL-1; ASSAY_TEST Inhibition of Bacterial Growth; detection method Absorption (OD600); MEDIA CAMHB; plate type 384well; NBS; CORNING #3640; time 18 hr
row,SMILES,Inhibition
1,NS(=O)(=O)N1CCCNCC1,17.02%
2,CCN(CC)C(=O)NCC[S+]([O-])C(C)(C)C (configuration not stated),4.98%
3,CN(CCc1ccc(Br)cc1)C(=O)CCCN,4.12%
4,CNC(=O)c1c(C)cccc1NCCCOC,4.81%
5,COc1ccc(OCCCC(=O)NCCN(C)C)cc1,9.28%
6,COCCN1CCCN(C(=O)C(C)C)CC1,-1.05%
7,O=C1CN(C(=O)c2ccn(-c3ccccc3)n2)CCN1,1.11%
8,NC1CCN(CC(=O)N2CCOCC2)CC1,3.07%
9,CC(O)(CN)C(F)(F)F (configuration not stated),-3.1%
10,CC(N)CCNS(=O)(=O)c1ccccc1 (configuration not stated),10.98%
11,NCC(=O)NCc1ccncc1,9.5%
12,O=C(Nc1cccc(CN2CCCC2=O)c1)C1CC1,1.2%
13,CC(C)CCNC(=O)CCn1cc(Br)ccc1=O,8.21%
14,COc1ccc(C(=O)NCC2(C)COC2)c(F)c1F,4.61%
15,CO[C@@H]1CN[C@@H](c2nc(C)no2)C1,-0.59%
16,COCc1cccc(-c2nc(C3CCOC3)no2)n1 (configuration not stated),9.25%
17,Cc1cc(=O)cc(C(=O)N2CCCC(C)(C#N)C2)o1 (configuration not stated),0.52%
18,CN(CCCS(C)(=O)=O)CC1CCN(CCO)CC1,0.5%
19,O=C(c1cncc(F)c1)N1CC(N2CCCCC2)C1,2.2%

row,SMILES,Inhibition
1,CN(CC1CCOCC1)C(=O)NCc1ccco1,4.16%
2,Cn1ccnc1CN(Cc1ccc(CO)o1)C1CC1,10.44%
3,Cc1nc(C(C)(C)N)sc1C,11.05%
4,Nc1nc(CCCNC(=O)Cc2ccsc2)cs1,10.16%
5,Cn1nnnc1SCc1cc(Cl)c2c(c1)OCCO2,3.66%
6,O=S(=O)(c1ccco1)N1CCOCc2ccccc21,6.19%
7,N#Cc1ccc(OCC(O)CN2CCSCC2)cc1 (configuration not stated),10.14%
8,Cc1cccc(C2NCCNC2=O)c1 (configuration not stated),12.66%
9,COCCN(Cc1cnn(C)c1)C(=O)C1CCNC1 (configuration not stated),2.42%
10,CN1CCN(C(C)(C)CNC(=O)Nc2cn[nH]c2)CC1,-0.91%
11,O=C(NCCCOC(F)F)NCc1ccc(Br)o1,3.72%
12,O=C(NC1CCCOc2ccc(F)cc21)c1c[nH]nn1 (configuration not stated),8.95%
13,COC(=O)CN1CCN(C(=O)N(C)C)CC1,20.07%
14,COc1ccc(SCC(=O)NC2CCN(C)CC2)cc1,2.47%
15,COCCN(C)C[C@@H]1CN(C(=O)C2CCC2)C[C@@H]1CO,6.32%
16,CN(CCS(=O)(=O)c1ccc(Cl)cc1)CC(=O)N(C)C,-3.7%
17,CSCC(=O)NC1CCCC1,5.49%
18,CCS(=O)(=O)NCCCNS(=O)(=O)c1ccc(C)cc1,0.89%
